Consider 94 molecules from PubChem BioAssay AID651616 (The Scripps Research Institute Molecular Screening Center, 2012).

A word on the inhibition: it is the change of the read-out against control, counted positive when it falls.

About 4,400 (79%) of roughly 5,600 compounds were called active. No stated cut-off is given here; in the data, active means inhibition above about 27%; inactive means the rest. The set was probably picked from earlier hits. A selection follows.

Sequence of Fructose-bisphosphate aldolase (Mycobacterium tuberculosis (strain ATCC 25618 / H37Rv)) (P9WQA3 whole entry, looked up): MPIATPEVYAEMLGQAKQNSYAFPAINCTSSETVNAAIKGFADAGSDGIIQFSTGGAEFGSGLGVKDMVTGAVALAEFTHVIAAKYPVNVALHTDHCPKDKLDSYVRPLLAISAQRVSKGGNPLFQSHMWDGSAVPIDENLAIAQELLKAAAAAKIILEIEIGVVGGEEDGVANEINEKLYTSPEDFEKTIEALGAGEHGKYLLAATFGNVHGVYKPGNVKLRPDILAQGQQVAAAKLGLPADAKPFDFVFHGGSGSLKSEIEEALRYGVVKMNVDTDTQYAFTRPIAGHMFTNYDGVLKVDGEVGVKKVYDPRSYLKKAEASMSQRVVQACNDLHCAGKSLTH

This experiment has as its target Fructose-bisphosphate aldolase (Mycobacterium tuberculosis (strain ATCC 25618 / H37Rv)) (UniProt P9WQA3). Description: M. tuberculosis aldolase blockers, biochemical, fluorescence, strain H37Rv, confirmation (AID 651616).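 Further: 0% = vehicle wells and 100% = reference inhibitor wells.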 The conditions noted are these: purified M. tuberculosis FBA, fluorescence read-out, at 1 µM, hits give high values.
On to `COc1ccc(NC(=O)CN(C)C(=O)c2cc(-c3ccc(C)o3)nc3ccccc23)cc1`, for which the inhibition was 79.1% (active).

As to `Cc1cc(C)c2c(n1)nn1c(-n3ccnc3)cc(C)nc21`, the inhibition is -3.81% (inactive).

Consider `Cc1ccc(S(=O)(=O)N2CCN(C(=O)CSc3cc(C)ccc3C)CC2)c(C)c1`, for which the inhibition is 164% (active).

With `COc1ccc2oc(=O)c(C(=O)NCc3ccccn3)cc2c1`, the inhibition is 10.3% (inactive).

As to `N#Cc1c(N)n(CCOC(=O)c2ccc(Cl)cc2)c2nc3ccccc3nc12`, the inhibition is 40.4% (active).

`CCc1c(C)nc2cc(-c3cccs3)[nH]n2c1=O`: the inhibition is 26.8% (inactive).

For `C=CCn1c(CCNC(=O)c2ccccc2F)nnc1SCC(=O)Nc1ccc(OC)cc1`, the inhibition was 586% [above what the read-out allows, likely interference] (active).

As to `O=c1oc2ccccc2cc1-c1cn(-c2ccccc2)c(=S)[nH]1`, the inhibition is 17.6% (inactive).

On to `CC(=O)Nc1ccc(-c2nc3ccccc3o2)cc1`, for which the inhibition is 8.14% (inactive).

As for `C#Cc1cc(N2CCN(C(=O)c3ccoc3)CC2)n2nc(-c3cccc(Cl)c3)cc2n1`, the inhibition is 85.9% (active).

With `CCCn1c(=O)c(-c2ccccc2)c(O)c2ccccc21`, the inhibition is 94.4% (active).

Regarding `CCOC(=O)N1CCC(NC(=O)c2cnn3ccccc23)CC1`, the inhibition was 42.5% (active).

With `CCc1cc(=O)oc2c(C)c(OCC(=O)N3CC[C@@]4(O)CCCC[C@H]4C3)ccc12`, the inhibition is 130% (active).

For `CC1(C(=O)NCc2ccc(F)c(F)c2)Cc2c(-c3ccc4c(c3)OCO4)ccnc2O1` (centres undefined), the inhibition was 155% (active).

For `CCCN(C(=O)CSc1nnc(N)s1)c1c(N)n(Cc2ccccc2)c(=O)[nH]c1=O`, the inhibition is 59.2% (active).

For the molecule `CC(C)(C)C(=O)Nc1cccc(-c2ccc[nH]2)n1`, the inhibition is 76.9% (active).

Turning to `CCOC(=O)COc1nc(C)cc(C(F)(F)F)c1C#N`, the inhibition was 39.2% (active).

Turning to `Brc1cnc2ccccc2c1N1CCCCC1`, the inhibition is 83.3% (active).

`CN(C(=O)c1cc2c(=O)n3ccccc3nc2s1)C1CCCCC1`: the inhibition is 50.9% (active).

For `O=C1C(=O)N(c2ccccc2)C(c2ccccc2)C1c1ccccc1` (centres undefined), the inhibition was 13.8% (inactive).

For `COCCNc1cc(-c2ccccc2)nc2cc(-c3cccc(F)c3)nn12`, the inhibition is 133% (active).

`COCCCNC(=S)N(CCN(C)C)Cc1cc2cc3c(cc2[nH]c1=O)OCCO3`: the inhibition is 43.2% (active).

On to `CN(C)S(=O)(=O)c1ccc(N/C=C(\[N+](=O)[O-])S(=O)(=O)c2ccccc2)cc1`, for which the inhibition is 2.34% (inactive).

With `Cc1cc(=O)oc2c3c(cc(OCC(=O)NCC(O)c4ccccc4)c12)OC(C)(C)CC3` (centres undefined), the inhibition was 62% (active).

As for `CCOC(=O)NN1C(=O)c2ccccc2NC1c1cccc(O)c1` (centres undefined), the inhibition is 136% (active).

Take `COCCCNC(=S)NCCNc1nc2cc(C)c(C)cc2cc1C#N`: the inhibition was 91.5% (active).

As to `Cc1noc(C)c1COc1ccc2ccc(=O)oc2c1`, the inhibition was 55.1% (active).

Turning to `COc1ccc(CNC(=O)c2c[nH]c3c(OC)cc(OC)cc3c2=O)cc1`, the inhibition was -2.04% (inactive).

As to `C=CCc1c(C)nc2cc(-c3ccccc3)[nH]n2c1=O`, the inhibition is 56.1% (active).

Regarding `N#CC1(Nc2ccc3c4c(cccc24)CC3)CCCCC1`, the inhibition is 119% (active).

As for `Fc1ccc(COc2cccc(-c3n[nH]c(=S)o3)c2)cc1`, the inhibition was 169% (active).

For `O=C(NCCN1CCOCC1)c1cc(-c2cccs2)nc2ccccc12`, the inhibition was 8.64% (inactive).

For the molecule `O=C(Nc1ccc(-c2nnc(-c3ccccc3)o2)cc1)C1CCCO1` (centres undefined), the inhibition was 1.4% (inactive).

For the molecule `CCN1CCN(C(=O)c2cc3cc4ccc(OC)cc4nc3s2)CC1`, the inhibition was 96.2% (active).

In the case of `CC(C)CN1CCNC(=O)C1CC(=O)N(C)CC1CCOCC1` (centres undefined), the inhibition is 138% (active).

On to `COc1ccc2c(c1)cc1n2CCN=C1NN`, for which the inhibition was 108% (active).

`Cc1cc(S(=O)(=O)c2cc3ccc(O)c(C)c3oc2=O)ccc1F`: the inhibition was 44.7% (active).

For `Cc1nc(NCCN)c(C#N)c2c1COC(C)(C)C2`, the inhibition was 88.6% (active).

Take `CCc1c(C)c2ccc(OC3CCCCC3=O)cc2oc1=O` (centres undefined): the inhibition was 99.7% (active).

As to `Nc1ccccc1C(=O)NC1CCCCNC1=O` (centres undefined), the inhibition was 151% (active).

Consider `CN(C)CCCNC(=O)c1ccc2[nH]c3ccccc3c2c1`, for which the inhibition was 103% (active).

Take `O=C(O)Cc1sc(-c2ccc(C(=O)O)cc2)nc1-c1ccccc1`: the inhibition is -7.84% (inactive).

For `COc1ccc(-c2nc3cc(C)ccn3c2NC2CCCCC2)cc1SC1CCCCC1`, the inhibition is 53.2% (active).

As for `CCN1CCc2c(C#N)c(NCc3ccccc3)nc(NCCO)c2C1`, the inhibition is 175% (active).

Turning to `COCc1cc(=O)n2[nH]c(C)c(-c3ccccc3)c2n1`, the inhibition was 50.6% (active).

Turning to `CCC(C)N(C(=O)COC(=O)C1C(C(=O)OC)=C(C)NC(C)=C1C(=O)OC)C1CCS(=O)(=O)C1` (centres undefined), the inhibition is 172% (active).

For the molecule `Fc1ccc(N2N=C(c3cccs3)CC2c2ccco2)c(F)c1` (centres undefined), the inhibition is 1.22% (inactive).

Turning to `COc1cc2nc(N3CCN(C(=O)[C@@H]4CCCO4)CC3)nc(N)c2cc1OC`, the inhibition was 109% (active).

For the molecule `Cc1cc(C)c2c(n1)sc1c(=O)n(-c3ccccc3)c(=O)[nH]c12`, the inhibition was 75.8% (active).

As to `CCOc1c2ccc(C(=O)NCc3ccc4c(c3)OCO4)cc2nn1C`, the inhibition is 107% (active).

On to `COc1ccc2c(c1OC)C(=O)N(c1ncn[nH]1)C2`, for which the inhibition was 85.2% (active).

In the case of `Cc1cc(C)c2nc(-c3ccco3)cc(C(=O)O)c2c1`, the inhibition was 3.93% (inactive).

For the molecule `COc1ccccc1-c1oc2ccccc2c1C#CCCCCO`, the inhibition is 170% (active).

As for `CC(C)c1nc(N2CCOCC2)c(C#N)c2c1COC(C)(C)C2`, the inhibition is 37.2% (active).

Turning to `O=C(Nc1ccc2nccnc2c1)c1ccco1`, the inhibition was 692% [above what the read-out allows, likely interference] (active).

`Cc1ccc2nc(/C(C#N)=C\c3ccc(OC(=O)c4cccs4)cc3)[nH]c2c1`: the inhibition is 53.5% (active).

With `COc1ccc(-c2oc3ncnc(NCCCO)c3c2-c2ccc(OC)cc2)cc1`, the inhibition was 51.9% (active).

On to `COc1nc(N=C(N)N)nc2c(C)cccc12`, for which the inhibition is 108% (active).

Regarding `CCOc1c2ccc(C(=O)NC3CCCc4ccccc43)cc2nn1CC` (centres undefined), the inhibition was 21.6% (inactive).

For `O=C(NCCN1CCOCC1)c1ccc2c(c1)N(Cc1ccc(Cl)cc1)CCS2`, the inhibition was 56.6% (active).

Turning to `Cc1cc(C)nc(SCc2cn3c(C)cc(C)nc3n2)n1`, the inhibition was 102% (active).

For `COc1ccc(C2CC(c3cccs3)=NN2c2ccc(F)cc2)cc1OC` (centres undefined), the inhibition is 101% (active).

With `COc1ccc(C2CC(c3cccs3)=NN2c2ccccc2)cc1` (centres undefined), the inhibition is 38.9% (active).

`CC(=O)N1C(=O)/C(=C2\SC(=S)N(NC(=O)c3ccc(O)cc3)C2=O)c2ccccc21`: the inhibition is 10.4% (inactive).

Regarding `Cc1cnc(C(=O)OCC(=O)N2CCc3ccccc32)cn1`, the inhibition was 108% (active).

In the case of `O=C(NCc1cccc(Cl)c1)C1=CC=CN2CCS(=O)(=O)N=C12`, the inhibition is 11.8% (inactive).

Take `CC1(C)Cc2c(C#N)c(SCc3nc4ccccc4[nH]3)nc(N3CCOCC3)c2CO1`: the inhibition was -3.68% (inactive).

Take `Cc1ccc(-c2nc3ccccc3c(=O)n2-c2ccc(Br)cn2)cc1`: the inhibition is 98.1% (active).

Turning to `Cc1cc(OCc2cc(C(=O)O)oc2C)c2c3c(c(=O)oc2c1)CCCC3`, the inhibition was 151% (active).

With `CCCCn1c(-c2cccc(C)c2)nc2cc3[nH]c(=O)c(C(C)C)nc3cc21`, the inhibition is 34.1% (active).

Turning to `CC1(C(=O)NCc2ccco2)Cc2c(-c3ccc4c(c3)OCO4)ccnc2O1` (centres undefined), the inhibition is 7.76% (inactive).

Turning to `O=C1CC2(CCCCC2)Oc2ccc(OCC(=O)N3CCOCC3)cc21`, the inhibition was 4.05% (inactive).

On to `Cc1ccc(-n2c(=O)c(C#N)cc3c(=O)n4ccccc4nc32)cc1C`, for which the inhibition was 21.8% (inactive).

`O=C(c1cc(-c2ccc(Cl)s2)nc2ccccc12)N1CCOCC1`: the inhibition is 111% (active).

In the case of `O=C(NCCc1ccccc1)c1ccc2c(c1)N(Cc1ccccc1)CCS2`, the inhibition was 42.5% (active).

Turning to `COC(=O)COc1cc(C)cc2oc(=O)c3c(c12)CCCC3`, the inhibition is 124% (active).

On to `Cc1coc2c1c(C)cc1oc(=O)c(CC(=O)NCC(=O)N[C@H](C(=O)O)C(C)C)c(C)c12`, for which the inhibition is 52.1% (active).

Regarding `CC1=CC2=NC(=O)CC(C)(C(=O)N(CC(=O)NC(C)(C)C)Cc3ccccc3)N2C=C1` (centres undefined), the inhibition is 4.13% (inactive).

On to `CCCNC(=O)c1c(N)n(-c2ccc(S(N)(=O)=O)cc2)c2nc3ccccc3nc12`, for which the inhibition is 25.9% (inactive).

As to `CC(C)(C)OC(=O)NNc1c2ccccc2nc2ccccc12`, the inhibition was -3.52% (inactive).

As for `CCc1ccc(-c2cc(C(=O)NCc3ccco3)c3ccccc3n2)s1`, the inhibition was -6.79% (inactive).

On to `Cn1cccc1-c1nc2ccccc2n1C`, for which the inhibition was 13.3% (inactive).

Take `CCOC(=O)Cn1c(=O)n(Cc2ccc(OC)cc2)c(=O)c2cccnc21`: the inhibition was 852% [above what the read-out allows, likely interference] (active).

Regarding `CC1(C)CC(=O)c2cc(OCC(=O)NCC3CCCO3)ccc2O1` (centres undefined), the inhibition was -1.83% (inactive).

For the molecule `O=C(NCCCN1CCOCC1)c1cnn2c(-c3ccccc3)cc(-c3ccccc3)nc12`, the inhibition was 96.2% (active).

Turning to `Cc1ccc(C2Nc3cccc4cccc(c34)N2)cc1`, the inhibition was 177% (active).

As for `CCOC(=O)c1[nH]c2ccc(OC)cc2c1NC(=O)CCN1CCN(Cc2ccccc2)CC1`, the inhibition is 3.58% (inactive).

As for `CCOc1ccc(-c2nnc(-c3ccco3)o2)cc1`, the inhibition was 106% (active).

In the case of `Cc1c(OC(C)C(=O)N[C@@H](Cc2ccccc2)C(=O)O)ccc2c3c(c(=O)oc12)CCCC3` (some centres undefined), the inhibition was 5.53% (inactive).

As for `C=CCn1cc(-c2cccc(C(F)(F)F)c2)cc(C#N)c1=O`, the inhibition was 0.59% (inactive).

For `CCNC(=S)Nc1ccc2c(c1)c(=O)n(C)n2Cc1ccc(Cl)cc1`, the inhibition is 3.5% (inactive).

In the case of `CCc1c(C)nc2cc(C)[nH]n2c1=O`, the inhibition is 45.6% (active).

As to `c1ccc(Cc2c(-c3ccco3)nc3c4ccccc4ccn23)cc1`, the inhibition was 137% (active).

With `Cc1cc(C)c2nc3nc(C)cc(C)c3c(N)c2c1`, the inhibition was 41.1% (active).
